Experiments:
[1] = molecular target: Fibroblast growth factor receptor 4 (Homo sapiens) (UniProt P22455); settings: at 1 µM;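 further: reported figure is the averaged percent inhibition of FGFR4, from the GSK PKIS kinase screening panel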
[2] = molecular target: Tyrosine-protein kinase Fgr (Homo sapiens) (UniProt P09769); settings: at 0.1 µM
[3] = molecular target: Tyrosine-protein kinase Fgr (Homo sapiens) (UniProt P09769); settings: at 1 µM
[4] = molecular target: Vascular endothelial growth factor receptor 1 (Homo sapiens) (UniProt P17948); settings: at 0.1 µM
[5] = molecular target: Vascular endothelial growth factor receptor 1 (Homo sapiens) (UniProt P17948); settings: at 1 µM
[6] = molecular target: Receptor-type tyrosine-protein kinase FLT3 (Homo sapiens) (UniProt P36888); settings: at 0.1 µM
[7] = molecular target: Receptor-type tyrosine-protein kinase FLT3 (Homo sapiens) (UniProt P36888); settings: at 1 µM
[8] = tested on: T1, Receptor-type tyrosine-protein kinase FLT3 (Homo sapiens), P36888 [D835Y]; settings: at 0.1 µM
T1 sequence (whole entry): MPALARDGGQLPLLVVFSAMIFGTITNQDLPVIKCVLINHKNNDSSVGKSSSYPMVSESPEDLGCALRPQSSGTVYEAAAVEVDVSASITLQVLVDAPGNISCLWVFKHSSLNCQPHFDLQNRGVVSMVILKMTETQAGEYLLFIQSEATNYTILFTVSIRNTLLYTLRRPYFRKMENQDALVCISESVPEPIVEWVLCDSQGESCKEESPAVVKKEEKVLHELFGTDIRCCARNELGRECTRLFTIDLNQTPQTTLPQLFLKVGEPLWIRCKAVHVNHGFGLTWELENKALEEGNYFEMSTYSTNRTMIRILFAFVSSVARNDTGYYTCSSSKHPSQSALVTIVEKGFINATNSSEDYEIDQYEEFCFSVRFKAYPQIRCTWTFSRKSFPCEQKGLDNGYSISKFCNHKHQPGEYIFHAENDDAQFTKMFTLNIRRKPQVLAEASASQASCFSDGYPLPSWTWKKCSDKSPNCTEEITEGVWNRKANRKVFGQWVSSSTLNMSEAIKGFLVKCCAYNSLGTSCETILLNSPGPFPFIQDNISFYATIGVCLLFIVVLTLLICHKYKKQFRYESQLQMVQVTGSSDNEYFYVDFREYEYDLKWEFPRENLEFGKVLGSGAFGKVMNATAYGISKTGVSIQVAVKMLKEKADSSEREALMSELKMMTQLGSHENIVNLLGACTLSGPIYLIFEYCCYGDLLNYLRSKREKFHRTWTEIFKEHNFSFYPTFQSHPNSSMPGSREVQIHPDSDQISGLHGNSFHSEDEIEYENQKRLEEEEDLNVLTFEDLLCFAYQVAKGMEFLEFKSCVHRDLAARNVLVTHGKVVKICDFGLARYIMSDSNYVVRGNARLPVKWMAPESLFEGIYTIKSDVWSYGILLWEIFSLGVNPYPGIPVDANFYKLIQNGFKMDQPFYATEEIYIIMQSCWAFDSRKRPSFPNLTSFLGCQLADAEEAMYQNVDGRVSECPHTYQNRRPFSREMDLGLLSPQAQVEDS

[9] = molecular target: Non-receptor tyrosine-protein kinase TYK2 (Homo sapiens) (UniProt P29597); settings: at 1 µM;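 further: values are mean percent inhibition of TYK2 kinase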
[10] = molecular target: T2, Tyrosine-protein kinase receptor TYRO3 (Homo sapiens) (UniProt Q06418); settings: at 0.1 µM;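 further: reported percentages are averaged inhibition values of TYRO3 kinase activity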
T2 sequence (whole entry): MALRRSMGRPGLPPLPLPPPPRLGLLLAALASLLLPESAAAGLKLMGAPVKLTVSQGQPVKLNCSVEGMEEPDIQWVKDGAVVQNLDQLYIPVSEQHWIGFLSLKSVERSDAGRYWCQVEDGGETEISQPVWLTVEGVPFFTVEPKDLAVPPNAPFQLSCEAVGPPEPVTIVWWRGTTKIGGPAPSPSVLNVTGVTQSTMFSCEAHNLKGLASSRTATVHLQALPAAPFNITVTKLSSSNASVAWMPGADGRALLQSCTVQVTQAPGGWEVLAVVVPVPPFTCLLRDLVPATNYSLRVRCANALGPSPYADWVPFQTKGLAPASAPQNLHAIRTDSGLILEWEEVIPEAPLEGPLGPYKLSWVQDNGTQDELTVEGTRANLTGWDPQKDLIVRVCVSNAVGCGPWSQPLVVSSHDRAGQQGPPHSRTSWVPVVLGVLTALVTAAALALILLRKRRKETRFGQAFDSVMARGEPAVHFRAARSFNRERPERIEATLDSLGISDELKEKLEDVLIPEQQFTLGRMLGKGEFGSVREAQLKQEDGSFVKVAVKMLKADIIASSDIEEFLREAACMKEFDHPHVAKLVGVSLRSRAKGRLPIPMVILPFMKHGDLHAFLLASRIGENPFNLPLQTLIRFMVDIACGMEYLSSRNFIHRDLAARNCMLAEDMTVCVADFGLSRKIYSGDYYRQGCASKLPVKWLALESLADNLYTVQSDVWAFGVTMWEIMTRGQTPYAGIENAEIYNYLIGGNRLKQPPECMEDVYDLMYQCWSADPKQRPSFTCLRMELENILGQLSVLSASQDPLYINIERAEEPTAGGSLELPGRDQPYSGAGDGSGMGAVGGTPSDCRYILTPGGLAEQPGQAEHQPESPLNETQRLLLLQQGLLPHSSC

Chain of Fibroblast growth factor receptor 4 (Homo sapiens) (P22455 22-802 limits assumed): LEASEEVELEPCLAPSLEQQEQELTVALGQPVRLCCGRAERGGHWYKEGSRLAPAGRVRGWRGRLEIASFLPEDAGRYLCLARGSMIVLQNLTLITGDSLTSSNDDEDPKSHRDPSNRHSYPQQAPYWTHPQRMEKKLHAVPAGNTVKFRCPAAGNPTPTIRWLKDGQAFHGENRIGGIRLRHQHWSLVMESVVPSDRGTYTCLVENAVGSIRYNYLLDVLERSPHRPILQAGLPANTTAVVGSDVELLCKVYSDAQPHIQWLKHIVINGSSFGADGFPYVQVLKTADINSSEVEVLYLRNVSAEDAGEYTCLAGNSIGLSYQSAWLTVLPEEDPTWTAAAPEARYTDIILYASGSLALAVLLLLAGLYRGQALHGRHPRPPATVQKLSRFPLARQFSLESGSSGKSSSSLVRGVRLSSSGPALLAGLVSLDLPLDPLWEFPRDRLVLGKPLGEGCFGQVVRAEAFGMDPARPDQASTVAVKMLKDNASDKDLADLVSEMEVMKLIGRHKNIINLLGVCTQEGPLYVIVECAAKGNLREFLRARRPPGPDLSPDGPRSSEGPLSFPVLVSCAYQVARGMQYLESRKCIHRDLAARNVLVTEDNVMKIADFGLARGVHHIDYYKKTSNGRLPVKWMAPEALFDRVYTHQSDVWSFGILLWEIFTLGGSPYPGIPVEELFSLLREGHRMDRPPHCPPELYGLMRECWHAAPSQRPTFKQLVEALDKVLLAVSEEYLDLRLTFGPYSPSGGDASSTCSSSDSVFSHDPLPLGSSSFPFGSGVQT
Chain of Tyrosine-protein kinase Fgr (Homo sapiens) (P09769 2-529 limits assumed): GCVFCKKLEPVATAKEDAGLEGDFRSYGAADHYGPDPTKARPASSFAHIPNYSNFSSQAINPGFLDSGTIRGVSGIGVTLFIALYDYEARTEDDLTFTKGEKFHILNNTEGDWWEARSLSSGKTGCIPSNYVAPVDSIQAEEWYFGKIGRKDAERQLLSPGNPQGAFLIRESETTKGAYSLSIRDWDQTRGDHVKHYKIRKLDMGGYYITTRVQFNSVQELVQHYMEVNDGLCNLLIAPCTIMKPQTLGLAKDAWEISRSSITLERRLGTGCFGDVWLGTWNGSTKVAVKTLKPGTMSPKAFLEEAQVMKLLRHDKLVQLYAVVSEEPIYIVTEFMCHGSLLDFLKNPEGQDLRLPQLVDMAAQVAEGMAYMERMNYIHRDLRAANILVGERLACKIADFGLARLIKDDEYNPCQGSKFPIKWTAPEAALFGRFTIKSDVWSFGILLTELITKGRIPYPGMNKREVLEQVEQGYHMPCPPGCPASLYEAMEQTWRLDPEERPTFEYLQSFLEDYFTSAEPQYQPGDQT
Chain of Non-receptor tyrosine-protein kinase TYK2 (Homo sapiens) (P29597 whole entry): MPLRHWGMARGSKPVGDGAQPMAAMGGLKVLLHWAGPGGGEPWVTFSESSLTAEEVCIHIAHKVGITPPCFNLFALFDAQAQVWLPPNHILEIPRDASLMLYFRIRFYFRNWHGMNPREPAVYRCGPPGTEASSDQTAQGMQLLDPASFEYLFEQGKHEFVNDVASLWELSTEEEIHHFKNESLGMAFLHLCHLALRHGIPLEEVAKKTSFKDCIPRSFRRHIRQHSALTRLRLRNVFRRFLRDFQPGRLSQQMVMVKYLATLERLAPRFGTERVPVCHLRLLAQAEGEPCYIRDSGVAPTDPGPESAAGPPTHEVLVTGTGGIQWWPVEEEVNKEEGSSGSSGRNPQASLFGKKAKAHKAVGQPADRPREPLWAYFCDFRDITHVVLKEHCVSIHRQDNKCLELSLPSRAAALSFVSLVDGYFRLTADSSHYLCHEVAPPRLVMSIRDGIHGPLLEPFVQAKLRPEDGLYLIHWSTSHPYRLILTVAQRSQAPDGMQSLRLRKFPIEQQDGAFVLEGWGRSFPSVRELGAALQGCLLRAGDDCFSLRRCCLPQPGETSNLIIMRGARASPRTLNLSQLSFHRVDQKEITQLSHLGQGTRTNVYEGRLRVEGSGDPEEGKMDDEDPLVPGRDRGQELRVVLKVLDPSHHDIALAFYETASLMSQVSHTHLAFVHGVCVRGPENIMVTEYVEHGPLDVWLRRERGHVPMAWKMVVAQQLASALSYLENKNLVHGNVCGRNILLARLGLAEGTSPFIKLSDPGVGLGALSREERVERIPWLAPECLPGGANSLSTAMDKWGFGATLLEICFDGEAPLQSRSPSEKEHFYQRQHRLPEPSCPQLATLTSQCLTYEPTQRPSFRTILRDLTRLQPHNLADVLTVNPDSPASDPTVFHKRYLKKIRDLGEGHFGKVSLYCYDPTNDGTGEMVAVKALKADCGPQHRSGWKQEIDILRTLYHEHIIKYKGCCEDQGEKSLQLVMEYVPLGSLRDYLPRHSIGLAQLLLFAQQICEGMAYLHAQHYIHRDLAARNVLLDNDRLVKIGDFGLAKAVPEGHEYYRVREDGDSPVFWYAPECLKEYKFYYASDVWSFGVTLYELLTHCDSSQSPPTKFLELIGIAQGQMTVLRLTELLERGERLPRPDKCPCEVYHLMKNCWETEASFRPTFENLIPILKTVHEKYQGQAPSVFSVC
Chain of Vascular endothelial growth factor receptor 1 (Homo sapiens) (P17948 whole entry): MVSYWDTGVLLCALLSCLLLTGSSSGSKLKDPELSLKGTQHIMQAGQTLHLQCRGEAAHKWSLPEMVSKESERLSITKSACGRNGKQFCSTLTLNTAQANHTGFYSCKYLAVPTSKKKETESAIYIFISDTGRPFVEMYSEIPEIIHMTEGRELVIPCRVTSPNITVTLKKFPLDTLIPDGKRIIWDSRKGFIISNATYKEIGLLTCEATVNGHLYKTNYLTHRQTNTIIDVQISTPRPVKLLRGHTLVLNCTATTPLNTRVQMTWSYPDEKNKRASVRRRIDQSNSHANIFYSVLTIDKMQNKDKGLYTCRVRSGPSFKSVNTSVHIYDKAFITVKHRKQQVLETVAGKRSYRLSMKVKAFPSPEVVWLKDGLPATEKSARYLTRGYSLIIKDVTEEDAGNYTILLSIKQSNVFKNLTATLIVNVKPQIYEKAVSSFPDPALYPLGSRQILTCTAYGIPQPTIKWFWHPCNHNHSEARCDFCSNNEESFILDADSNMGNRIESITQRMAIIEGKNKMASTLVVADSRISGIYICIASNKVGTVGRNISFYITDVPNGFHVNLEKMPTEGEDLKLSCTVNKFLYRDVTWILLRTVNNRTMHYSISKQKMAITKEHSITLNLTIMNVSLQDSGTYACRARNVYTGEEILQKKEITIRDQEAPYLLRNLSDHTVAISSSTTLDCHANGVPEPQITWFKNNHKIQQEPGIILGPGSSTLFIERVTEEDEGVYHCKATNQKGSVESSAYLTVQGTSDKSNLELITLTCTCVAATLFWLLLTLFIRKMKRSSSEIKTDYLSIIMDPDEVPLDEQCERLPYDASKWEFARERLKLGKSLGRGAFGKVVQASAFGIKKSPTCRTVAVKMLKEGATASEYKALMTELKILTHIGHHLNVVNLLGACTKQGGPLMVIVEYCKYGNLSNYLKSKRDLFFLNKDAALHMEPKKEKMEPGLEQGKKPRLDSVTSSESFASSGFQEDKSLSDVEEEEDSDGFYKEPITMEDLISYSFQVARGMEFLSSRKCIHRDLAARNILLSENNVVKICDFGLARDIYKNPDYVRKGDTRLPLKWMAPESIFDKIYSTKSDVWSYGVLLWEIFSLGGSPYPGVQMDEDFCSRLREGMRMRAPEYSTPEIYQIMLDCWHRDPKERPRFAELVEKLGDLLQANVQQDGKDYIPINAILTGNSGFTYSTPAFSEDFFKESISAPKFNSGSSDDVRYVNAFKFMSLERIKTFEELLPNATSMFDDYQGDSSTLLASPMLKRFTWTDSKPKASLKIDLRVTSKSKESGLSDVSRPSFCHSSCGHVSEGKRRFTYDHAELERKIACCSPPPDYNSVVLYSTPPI

SMILES | inhibition [1] [%] | inhibition [2] [%] | inhibition [3] [%] | inhibition [4] [%] | inhibition [5] [%] | inhibition [6] [%] | inhibition [7] [%] | inhibition [8] [%] | inhibition [9] [%] | inhibition [10] [%]
CN(C)CCCn1c(-c2nonc2N)nc2cnccc21 | 1.11 | 1.37 | 2.22 | 1.09 | 2.77 | 2.53 | 1.85 | -5.34 | -2.04 | 1.74
NS(=O)(=O)c1ccc(Nc2cc(-c3cccc(O)c3)n[nH]2)cc1 | 4.03 | 2.88 | 6.79 | 2.51 | 11.9 | 5.64 | 23.2 | 3.16 | -3.05 | 3.41
CN(C)C(=O)O[C@@H]1CN[C@@H](C#Cc2cc3ncnc(Nc4ccc(OCc5cccc(F)c5)c(Cl)c4)c3s2)C1 | 0.26 | 4.03 | 8.75 | -0.77 | 1.01 | -1.89 | -0.37 | -2.1 | 0.28 | -0.78
CC(C)c1ccc2c(c1)NC(=O)/C2=N/Nc1ccc(S(N)(=O)=O)cc1 | -0.36 | 2.93 | 15.5 | 1.02 | 2.87 | 4.65 | 43.7 | -2.45 | 1.48 | -0.25
c1ccc(Nc2ncc(-c3ccccc3)o2)cc1 | 0.73 | 5.98 | 15 | 1.21 | 11.7 | 33.1 | 78.8 | 5.03 | -4.84 | 4.31
CCS(=O)(=O)c1ccc(OC)c(Nc2ncc(-c3cccc(OC)c3)o2)c1 | 7.65 | 19.9 | 65.2 | 9.91 | 55.9 | 16.3 | 68 | 29.4 | -4.34 | 7.64
Cc1cc(-c2ccccn2)cc(C)c1/C=C/c1cncc(-c2nn[nH]n2)c1 | -0.54 | 2.37 | 18.2 | -0.29 | 1.74 | 5.83 | 3.4 | -7.99 | -2.42 | 0.01
N#Cc1cccc(Nc2nccc(-c3cnn4ncccc34)n2)c1 | 5.22 | 11.1 | 41.7 | 8.37 | 28.3 | 18.5 | 68 | 7.57 | 11 | 7.97
Cc1ccc(C(=O)NC2CC2)cc1-c1ccc2[nH]ncc2c1 | 0.32 | -1.47 | 1.41 | -2.04 | -1.81 | -3.48 | 0.84 | -3.02 | 2.43 | -1.74
COc1cccc(-n2nc(C)c3c(N/N=C(\C)c4ccncc4)ncnc32)c1 | -0.8 | 1.55 | 4.36 | -0.52 | -0.07 | 0.32 | -1.96 | -4.92 | -0.79 | 1.37
COc1cc(/C=N/Nc2ncnc3c2cnn3C(C)C)ccc1O | 1.4 | 9.02 | 40.4 | -0.74 | 3.88 | 2.52 | 22.7 | -2.61 | 4.77 | 4.41
COc1ccc(-c2nn3ncccc3c2-c2ccnc(Nc3cccc(C(F)(F)F)c3)n2)cc1 | 0.55 | 10.2 | 42.1 | 4.29 | 10.2 | 1.01 | 1.12 | -4.47 | -0.27 | 1.68
Nc1nccc(C#Cc2cncnc2Nc2ccc(OCc3cccc(F)c3)c(Cl)c2)n1 | -2.31 | 0.12 | 4.81 | 2.06 | 3.36 | 0.89 | 3.87 | 3.95 | -1.09 | 3.02
Nc1nccc(-c2c(-c3ccc(F)cc3)nn3cc(C(F)(F)F)ccc23)n1 | 0.14 | 2.64 | 4.08 | -2.26 | 0.63 | 2.41 | -0.04 | -7.47 | -2.71 | 0.03
Oc1cccc(-c2nc(-c3ccccc3)[nH]c2-c2ccncc2)c1 | 1.85 | 5.71 | 19.5 | 10.6 | 43.8 | 5.28 | 19.5 | 0.36 | -1.42 | 3.99
CCS(=O)(=O)c1ccc(OC)c(Nc2nccc(N(C)c3ccc4c(C)n[nH]c4c3)n2)c1 | 11.3 | 23.1 | 61.6 | 60.8 | 91.2 | 6.38 | 6.74 | -7.67 | -2.86 | 1.44
O=S(=O)(CCOCc1ccc(-c2ccc3ncnc(Nc4ccc(OCc5cccc(F)c5)c(Cl)c4)c3c2)o1)c1ccccc1 | 0.08 | -0.06 | 2.31 | -2.31 | 0.57 | 4.16 | 2.25 | -3.61 | -0.44 | -0.84
ON=C1CCc2cc(-c3nc(C4CCNCC4)[nH]c3-c3ccncc3)ccc21 | 1.91 | -1.48 | 2.99 | 0.48 | 0.61 | -2.95 | 0.24 | -4.99 | -0.2 | 0.16
CCn1c(-c2nonc2N)nc2c(C#CC(C)(C)O)nc(OCCNC)cc21 | 1.88 | 0.15 | 3.62 | 1.71 | 10.2 | 1.46 | 4.57 | -1.99 | -2.59 | 2.56
